How the values were obtained:
Assay in all cases: PBM binding z-score (relative to random genomic background probes); higher = stronger binding; sequences stand for … in GC…GCGATTGACAGCGTAGAATGAAGG
[1] = test system: RARb homodimer (NR concentration 270 nM)
How it was run: (§1)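 Binding z-scores take random background probes as their reference. They come from custom Agilent 4×180K protein-binding microarrays incubated 1 h with ligand-free nuclear receptor dimers, with antibodies against each partner (one per run) detecting binding. Scanned fluorescence was regression-normalized.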

[2] = test system: RARg:RXRa (NR concentration 270 nM, RXRa partner concentration 90 nM)
How it was run: as §1

[3] = test system: RARg homodimer (NR concentration 270 nM)
How it was run: as §1

[4] = test system: RXRa DBDmut IVT, anti-RXR (DBD mutation: RXRa K156A/R161A, NR concentration 90 nM)
How it was run: as §1

[5] = test system: RXRa homodimer (NR concentration 180 nM)
How it was run: as §1

[6] = test system: THRa:RXRa (NR concentration 90 nM, RXRa partner concentration 90 nM)
How it was run: as §1

[7] = test system: THRa homodimer (NR concentration 90 nM)
How it was run: as §1

[8] = test system: VDR homodimer (NR concentration 270 nM)
How it was run: as §1

Sequence | PBM binding z-score [1] | PBM binding z-score [2] | PBM binding z-score [3] | PBM binding z-score [4] | PBM binding z-score [5] | PBM binding z-score [6] | PBM binding z-score [7] | PBM binding z-score [8]
CTCGAAAGGTCGTCCTCAGGTGAGTATACCAAAC | 3 | 5.29 | 4.2 | 2.35 | 4.82 | 4.13 | 1.94 | 1.84
TCGAGTAGGTTACGGGGGCATTGAGGGATGAAGA | 2.27 | 3.47 | 2.72 | 1.71 | 2.66 | 2.97 | 1.39 | 3.13
CTATGTAGGGTAAGGGGGTCATTCAGTTTGAAAG | 4.04 | 5 | 3.92 | 2.91 | 5.44 | 3.99 | 2.95 | 6.62
CCGAGTAGGTTAAGAGGGGGCATTCAGTGCGAAT | 2.25 | 2.76 | 2.49 | 2.04 | 1.76 | 3.73 | 0.843 | 4.02
CGGACTAGGTCAAAGGACAGTGAAAGGCGACGTA | 2.91 | 3.97 | 4.51 | 1.33 | 3.02 | 2.57 | 0.589 | 0.288
CGAACTAGGTCACCAAGACAGTGAAGAGGTTGGA | 3.11 | 4.04 | 4.97 | 1.29 | 3.06 | 2.74 | 1.28 | 0.496
CCGAGTTGGTTACGAGGGGGCATTCAGTGCGAAT | 1.81 | 1.91 | 1.44 | 2.58 | 1.02 | 2.46 | 0.911 | 4.2
GCTGCTAGGTCAGGTTGGTCAACTAACGGGTACG | 2.85 | 2.92 | 3.89 | 0.438 | 1.17 | 1.91 | 0.472 | 0.97
CCTACTGGGCCAACAAGGTCATTGATGCCGATAA | 3.24 | 2.97 | 2.76 | 0.655 | 3 | 3.4 | 2.41 | 3.7
GCTTACGGGTCAAAGGTTATAGTATGAATAGAAT | 3.5 | 6.8 | 4.72 | 2.7 | 9.39 | 3.99 | 0.429 | 1.88
CGTCTAAGGTCAGCAGGTCAGTGAAAGCGACGTG | 5.24 | 6.82 | 7.53 | 3.01 | 6.01 | 4.47 | 3.96 | 1.86
CCGAGTAGGTTACGAGGGGCCATTCAGTGCGAAT | 1.53 | 1.3 | 1.23 | 0.177 | 0.889 | 3.34 | -0.418 | 0.802
GCTGCTAGGTCAGGTTGGTCTGCTAACGGGTACG | 2.51 | 2.46 | 3.25 | 0.755 | 1.04 | 1.89 | 0.834 | 0.554
CGTCTAAGGTCAAAGGTCAGTGAAGAGATGACGG | 5.44 | 8.98 | 8.65 | 4.46 | 10.7 | 5.01 | 4.1 | 3.65
AATACAGGGTCACTTGGCCAGAGTAGGTACGAAT | 3.25 | 5.22 | 5.19 | 3.11 | 5.25 | 3.37 | 1.15 | 2.85
TCTAGTTGGTTACGGAGGTCACACACGACGGGTA | 3.79 | 4.2 | 3.66 | 1.12 | 4.33 | 3.52 | 2.49 | 3.21
TCGAGTAAGTTACGGGGGCATTCAGGGATGAAGA | 1.15 | 1.48 | 0.746 | 1.48 | 1.4 | 3.54 | 0.682 | 3.03
CAGAGTAGGTTACGAGGGGGCATTCAGTGCGAAT | 2.26 | 3.13 | 2.84 | 1.78 | 2.2 | 3.68 | 1.15 | 4.2
TAGCCTAGGTCACGGGCCAGTATACCACGCGAAC | 3.83 | 5.12 | 5.43 | 0.27 | 4.73 | 3.83 | 1.84 | 0.425
TCTAGTTGGTCAAAGGTCTCACACTCGAAATGCG | 1.83 | 1.78 | 1.17 | 1.14 | 1.98 | 0.831 | 0.738 | 0.545
TCTTGTAGATCAAAGCTTAAGAAAGCCGAAGCCT | -0.931 | -0.422 | -0.665 | 0.503 | -0.173 | -0.444 | -1.01 | -0.74
CGAACTATGTCAAGGACAGTGAATCTCCGCACGC | 0.507 | 0.587 | 0.808 | 0.328 | 0.197 | 1.76 | 1.21 | -0.0899
CCTACAGGGCCAAGGTCATTGATCAGTCAAAGCA | 3.47 | 3.94 | 3.71 | 1.5 | 3.32 | 3.46 | 1.93 | 2.91
CGAACTAGATCACCAGGACAGTGAAGAGGTTGGA | 0.0313 | -0.13 | 0.172 | 0.251 | 0.0064 | 0.901 | 0.52 | -0.172
CGAGCTAGGTCACCAGGACAGTGAAGAGGTTGGA | 3.31 | 4.21 | 5.39 | 1.24 | 2.97 | 3.18 | 1.65 | 0.493
CCGAGTAGGTTACGAGCGGGCATTCAGTGCGAAT | 0.628 | 0.683 | 0.688 | 0.309 | 0.313 | 1.23 | -0.803 | -0.206
CCGAGTAGGTTACGAGGGGGCATGCAGTGCGAAT | 2.07 | 3.17 | 2.67 | 1.12 | 2.12 | 3.73 | 0.433 | 2.6
AGTCAAAGTTCATCTGGGTAACGTAAGATATGCT | 4.07 | 5.32 | 5.48 | 4.78 | 4.42 | 2.82 | 0.135 | 4.81

Source: the supplement of paper PMC6555819
